Bioassay records (PubChem BioAssay)
Rows were chosen to be rich in hits. Some 11% of all compounds tested hit in one or more screens of this group.
hNpr1 antagonist: human Npr1 receptor antagonism; AID 1347048; P16066; 76,000 compounds, 1.6% hits; HEK293 hNpr1 GloSensor cGMP, ANP-stimulated luminescence; Potency, µM (titrated, usually from 46.3 µM), usual class: inhibitors; calls by dose curve; note: nearly all actives have a fitted effect of over 60% in size
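Compound pre-incubated 30 min at room temperature on GloSensor-loaded HEK293 cells stably carrying hNpr1 and the pGS-40F cGMP biosensor. Stimulation uses hNppA at 0.1 nM final; luminescence is taken at baseline and 20 min post-agonist.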
3T3 cytotox: kills NIH 3T3 cells; NIH 3T3 viability, CellTiter-Glo ATP luminescence, 48-72 h; Potency, µM (highest dose often 96.7 µM), most hits filed as inhibitors; 94,000 compounds, 4.3% hits; AID 1345082; note: nearly all actives have a fitted effect of over 55% in size
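Cells were seeded at 400 per well, treated with pin-transferred compound, and kept 48 or 72 hr at 37 °C before CellTiter-Glo addition and luminescence imaging of cellular ATP.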
FLuc inh-1: blocks purified firefly luciferase enzyme activity | purified P. pyralis luciferase, luminescence, biochemical | AID 1347043 | P08659 | Potency, µM (highest dose often 115 µM), actives largely listed as inhibitors | 76,000 compounds, 2.5% hits; note: nearly all actives have a fitted effect of over 65% in size
Target sequence (P08659 whole entry, looked up): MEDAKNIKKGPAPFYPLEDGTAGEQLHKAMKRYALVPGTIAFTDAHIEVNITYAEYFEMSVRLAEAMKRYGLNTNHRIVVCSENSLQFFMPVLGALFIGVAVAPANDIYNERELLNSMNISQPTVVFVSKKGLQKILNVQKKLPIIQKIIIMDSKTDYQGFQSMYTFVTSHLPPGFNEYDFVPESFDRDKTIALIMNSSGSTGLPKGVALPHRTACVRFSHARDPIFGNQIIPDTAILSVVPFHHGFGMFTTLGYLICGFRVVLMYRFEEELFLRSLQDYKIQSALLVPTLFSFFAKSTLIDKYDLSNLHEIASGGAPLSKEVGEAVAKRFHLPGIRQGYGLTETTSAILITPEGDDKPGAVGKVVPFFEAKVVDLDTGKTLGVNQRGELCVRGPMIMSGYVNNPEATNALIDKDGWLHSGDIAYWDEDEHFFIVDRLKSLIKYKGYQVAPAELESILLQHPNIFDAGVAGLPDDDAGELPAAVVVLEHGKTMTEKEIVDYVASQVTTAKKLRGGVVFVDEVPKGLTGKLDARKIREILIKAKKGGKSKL
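Luminescence read by CCD imaging after purified firefly luciferase (10nM final) was added to substrate buffer holding 10uM D-luciferin and 10uM ATP, pH 7.5, pre-dosed with compound.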
HEK293 tox: cytotoxic compounds in HEK 293 cells; HEK 293 viability, ATP luminescence (CellTiter-Glo), 48-72 h; Potency, µM (highest dose often 115 µM), most hits filed as inhibitors; 94,000 compounds, 6.6% hits; AID 1345083; note: nearly all actives have a fitted effect of over 60% in size
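Read-out: CellTiter-Glo ATP luminescence. Cells: HEK 293, 250 cells/well. Exposure: 48 or 72 hr, 37 degree Celsius.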
FLuc SDR no ATP: stabilizes firefly luciferase without ATP; shares compounds with FLuc inh-1; Purified FLuc-C-HiBiT, Nano-Glo HiBiT luminescence, no ATP; Potency, µM (doses to about 32.7 µM), actives largely listed as activators; 1,300 compounds, 7.8% hits; AID 1963318; note: nearly all actives have a fitted effect of over 55% in size
FLuc SDR ATP: stabilizes firefly luciferase with ATP present; shares compounds with FLuc inh-1; purified FLuc-C-HiBiT + ATP, HiBiT complementation luminescence; Potency, µM (series often up to 32.7 µM), actives largely listed as activators; 1,300 compounds, 8.7% hits; AID 1963319;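 note: signal reports ligand binding via conformational change of the enzyme rather than luciferase catalysis; nearly all actives have a fitted effect of over 55% in size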
FLuc inh-2: inhibitors of firefly luciferase enzymatic activity; AID 1963320; purified FLuc-C-HiBiT enzyme, luciferin luminescence; shares compounds with FLuc inh-1; Potency, µM (titrated, usually from 32.7 µM), usual class: inhibitors; 1,300 compounds, 42% hits; note: nearly all actives have a fitted effect of over 70% in size
Of the large screens only hits and unclear results are named; the others gave an inactive call (follow-up assays come after a bar, where shown). Unless noted, calls come from the whole dose curve; as a rule, active = well fitted curve in the direction sought with a large enough effect; inconclusive = small, poorly fitted or top-dose-only effect, or another doubt; inactive = no such curve, though single readings can be large; an effect the other way counts as inactive or inconclusive.

O=C(NCC1CCCN(Cc2ncccn2)C1)c1ccc(-c2ccccc2)cc1 (stereo not given)	HEK293 tox inconclusive
Cc1nn(C)c2nc(N3C[C@@H]4CCN(C)[C@@H]4C3)sc12	none
COc1cccc(C(=O)Nc2ccc3c(c2)CN(Cc2ccc(F)cc2)C(=O)C(C)O3)c1 (stereo not given)	3T3 cytotox inconclusive, HEK293 tox inconclusive
CCCCOc1nc(N)c2[nH]c(=O)n(Cc3cccc(CC(=O)OC)c3)c2n1	none (no result: hNpr1 antagonist, 3T3 cytotox, FLuc inh-1, HEK293 tox) | FLuc SDR no ATP inactive | FLuc SDR ATP inactive | FLuc inh-2 inactive
O=C1CCN(Cc2cccnc2)CCCC(c2nc(-c3cccnc3)no2)CCN1 (stereo not given)	HEK293 tox inconclusive
CCOc1ccc(-c2cc3c(=O)n(CCNC(=O)c4ccncc4)ccn3n2)cc1	FLuc inh-1 6.3µM, HEK293 tox inconclusive | FLuc SDR no ATP inconclusive | FLuc SDR ATP inconclusive | FLuc inh-2 3.5µM
O=C1CC2(CCN(C(=O)C3CCCN([S+](=O)([O-])c4cccs4)C3)CC2)Oc2ccccc2N1 (stereo not given)	HEK293 tox inconclusive (no result: hNpr1 antagonist, FLuc inh-1)
O=C(c1ccc(Oc2ccc(CN3CCCC3)cc2F)nc1)N1CCCCC1	hNpr1 antagonist inconclusive, HEK293 tox inconclusive
Cc1ccc(-n2nc(-c3c(C)nc4scc(CC(=O)Nc5ccc(F)cc5)n4c3=O)cc2C)cc1	3T3 cytotox inconclusive, HEK293 tox inconclusive
COc1ccccc1Nc1ccnc(N2CCC(NC(=O)c3ccc(F)cc3)CC2)n1	none (no result: hNpr1 antagonist, FLuc inh-1)
CC1(NC(=O)C2CC2)CN(Cc2nc(-c3ccccc3OCc3ccccc3)cs2)C1	3T3 cytotox inconclusive, FLuc inh-1 7.94µM, HEK293 tox 79.4µM | FLuc SDR no ATP inactive | FLuc SDR ATP inactive | FLuc inh-2 inconclusive
COc1ccccc1Cn1c(=O)c(C(=O)N2CCN(C(=O)c3ccc(C)cc3)CC2)nc2cccnc21	3T3 cytotox inconclusive (no result: hNpr1 antagonist, FLuc inh-1)
CC(C)(C)NC(=O)C[C@@H]1CCNC[C@@H]1Cc1cc(-c2ccc(F)cc2)on1	3T3 cytotox inconclusive, HEK293 tox inconclusive
C[S+](=O)([O-])NC1CCN(c2ccnc3ccnn23)C1 (stereo not given)	none (no result: hNpr1 antagonist, FLuc inh-1)
CN(C)c1ccc(-c2nc(C3CCOC3)no2)cc1 (stereo not given)	hNpr1 antagonist inconclusive, FLuc inh-1 4µM, HEK293 tox inconclusive | FLuc SDR no ATP inactive | FLuc SDR ATP inconclusive | FLuc inh-2 inconclusive
COCCN1CCC2(C1)CN(C)c1ccc(C(=O)Nc3ccccc3)cc12 (stereo not given)	hNpr1 antagonist 6.31µM, 3T3 cytotox inconclusive, FLuc inh-1 0.631µM, HEK293 tox 79.4µM | FLuc SDR no ATP 4.04µM | FLuc SDR ATP inconclusive | FLuc inh-2 1.14µM
COCCNc1oc(-c2ccc(OC)cc2)nc1C#N	none (no result: hNpr1 antagonist, 3T3 cytotox, FLuc inh-1, HEK293 tox) | FLuc SDR no ATP inactive | FLuc SDR ATP inactive | FLuc inh-2 inconclusive
CC(C)c1ccc(CC(=O)N2CCCc3ncc(C(=O)NCCN4CCCC4)cc32)cc1	3T3 cytotox inconclusive, HEK293 tox inconclusive
O=c1c2nc(N3CCC(c4ccccc4)CC3)ccc2ncn1C1CC1	hNpr1 antagonist inconclusive, 3T3 cytotox inconclusive, FLuc inh-1 1.41µM, HEK293 tox 89.1µM | FLuc SDR no ATP 20.2µM | FLuc SDR ATP inconclusive | FLuc inh-2 3.6µM
O=C(CC[C@@H]1CNC(=O)[C@@H]2C[C@H](NC(=O)Nc3ccccc3)CN12)NCc1ccccc1	none
CC(=O)Nc1ccc(S(=O)(=O)N[C@H]2C[C@@H](c3nc(-c4ccc(F)cc4)no3)N(C)C2)cc1	hNpr1 antagonist inconclusive, HEK293 tox inconclusive
COc1c(C)cccc1C(=O)Nc1ccc(-c2nc3ccccc3s2)c(Cl)c1	none (no result: hNpr1 antagonist, 3T3 cytotox, FLuc inh-1, HEK293 tox) | FLuc SDR no ATP inactive | FLuc SDR ATP inactive | FLuc inh-2 inactive
COc1ccccc1-c1ccc(C(=O)N2CCC(NC(C)=O)CC2)cc1	HEK293 tox inconclusive (no result: hNpr1 antagonist, FLuc inh-1)
CCN(CC)C(=O)C[C@@H]1c2nc(NC(=O)c3cccc(F)c3)sc2C[C@@H]2[C@](C)(CO)[C@H](O)CC[C@]21C	none
CCOc1ccc(Nc2nc(-c3ccccc3)no2)cc1	hNpr1 antagonist 10µM, 3T3 cytotox 18µM, FLuc inh-1 0.79µM | FLuc SDR no ATP inactive | FLuc SDR ATP inactive | FLuc inh-2 5µM
